From PubChem BioAssay (NCI)
Where “and” joins values, the source holds several entries; their conditions need not be identical. Identical values can stand only once. The panel holds about 79,000 compounds, 15% with a hit somewhere; the sample as a whole holds those more often. Rule as the data show it: active = growth inhibition above about 70%; inactive = the rest.

Assays:
[1] = NCI Yeast Anticancer Drug Screen. Data for the rad50 strain (AID 155);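 also: 0% = growth of vehicle-only cultures of the same strain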; conditions: S. cerevisiae rad50 strain growth inhibition, hits give high values; at 50.0 µM unless noted
In short: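 Growth of the mutant yeast was measured after compound exposure and referenced to vehicle-treated cultures.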

[2] = NCI Yeast Anticancer Drug Screen. Data for the mec2-1 strain (AID 157); conditions: S. cerevisiae mec2-1 strain, hits give high values; at 50.0 µM unless noted
In short: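 mec2-1 yeast strain, carrying an alteration in DNA damage repair or cell cycle control, was exposed to compounds; growth inhibition was measured relative to vehicle-treated controls.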

[3] = NCI Yeast Anticancer Drug Screen. Data for the sgs1 mgt1 strain (AID 161);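 also: 0% = growth of cultures given vehicle only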; conditions: S. cerevisiae sgs1 mgt1 strain, hits give high values; at 50.0 µM unless noted
In short: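 Growth of a repair-deficient yeast mutant was monitored after compound treatment and expressed as inhibition relative to vehicle-treated cultures.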

[4] = NCI Yeast Anticancer Drug Screen. Data for the cln2 rad14 strain (AID 165);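 also: 0% = growth equal to vehicle treated cultures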; conditions: S. cerevisiae cln2 rad14 strain, hits give high values; at 50.0 µM unless noted
In short: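 Yeast carrying cln2 and rad14 alterations (cell cycle control and DNA damage repair) were exposed to compounds. Growth inhibition was measured against vehicle-treated controls.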

[5] = NCI Yeast Anticancer Drug Screen. Data for the bub3 strain (AID 167); conditions: S. cerevisiae bub3 mutant strain, hits give high values; at 50.0 µM unless noted
In short: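 Whole-cell yeast assay. The mutant strain was incubated with compounds, and growth inhibition was determined by comparison with vehicle-treated cells.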

[6] = NCI Yeast Anticancer Drug Screen. Data for the mlh1 rad18 strain (AID 175); conditions: S. cerevisiae mlh1 rad18 strain growth inhibition, hits give high values; at 50.0 µM unless noted
In short: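 Growth inhibition of the yeast strain was measured after compound exposure and expressed relative to vehicle-treated controls. The strain carries defined defects in DNA damage repair.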

Measured: growth inhibition

CCCCCCCCCOCC(=O)O
inactive: [1] 34.4% | [2] 5.55% | [3] 7.5% | [4] 3.15% | [5] 2.3% | [6] 6.4%

CC(=O)Oc1c(I)cc(Cc2nc(C)oc2C)cc1I
inactive: [1] -41.1% | [2] -1.15% | [3] 6.5% | [4] 1% | [5] 6.8% | [6] -4.8%

CCOC(=O)c1nnsc1N/N=C\c1ccc([N+](=O)[O-])cc1
inactive: [1] -5.05% | [2] -15% | [3] -25.7% | [4] 12.3% | [5] -19.5% | [6] 14.3%

CCOC(=O)/C(Cc1ccc2ccccc2n1)=N/O
inactive: [1] -6.35% | [2] -26.2% | [3] 0.9% | [4] -16.8% | [5] 13.7% | [6] 6.25%

Cc1ccc(OS(=O)(=O)c2cccc(S(=O)(=O)Oc3ccc(C)cc3)c2)cc1
inactive: [1] 19.9% | [2] 3.35% | [3] 8.9% | [4] 7.7% | [5] 9.45% | [6] 6.15%

CC(=O)CCn1[nH]c(=O)c2ccccc2c1=O
inactive: [1] -2.05% | [2] 7.35% | [3] 1.6% | [4] 7.9% | [5] -3.15% | [6] 10.9%

CC1(C)CC(=O)C=C(NCc2ccccc2)C1
inactive: [1] -0.95% | [2] -2.6% | [3] -8.35% | [4] -24.9% | [5] -19.1% | [6] 11.2%

CC12C(=O)C(C(c3ccccc3)=C1c1ccccc1)C1C(=O)OC(=O)C12 (stereo unspecified)
inactive: [1] -6.8% | [2] 2.8% | [3] -0.15% | [4] -1.6% | [5] -11.9% | [6] -6.65%

CC1=NN(C(=O)c2ccc(Cl)cc2)C(=O)/C1=C/c1cccc([N+](=O)[O-])c1
inactive: [1] -16.7% | [2] -26.2% | [3] -44.9% | [4] -10.6% | [5] -15.9% | [6] -28.4%

O=C1N=CN=C2C=CC(Cl)=C(I)C12 (stereo unspecified)
inactive: [1] 0.85% | [2] 16.1% | [3] 19.5% | [4] 5.35% | [5] 29.9% | [6] 4.15%

CCOc1ccc2nc(NC(=O)C(=O)C(c3cnc4ccccc4n3)[N+](=O)[O-])sc2c1 (stereo unspecified)
inactive: [1] 23.6% | [2] -13.4% | [3] 24.4% | [4] 8.95% | [5] -22.4% | [6] 13.8%

Nc1nc(NCCO)c(NC=O)c(=O)[nH]1
inactive: [1] -11.6% | [2] 6% | [3] -2.6% | [4] -34.4% | [5] -13.8% | [6] -1.35%

CC1(C)C2=CC3(C)N(CN2c2ccccc21)c1ccccc1C3(C)C (stereo unspecified)
inactive: [1] 17.1% | [2] 24.4% | [3] 18.8% | [4] 7% | [5] 12.9% | [6] 15.9%

COc1cc(OC)c(OC)cc1/C=C/c1nc2ccccc2s1
inactive: [1] 25.1% | [2] 20.1% | [3] 41% | [4] 18.8% | [5] 46.9% | [6] 3%

CC(C)[Si]1(C(C)C)OCC2OC(n3ccc(=O)[nH]c3=O)C([Se]c3ccccc3)C2O[Si](C(C)C)(C(C)C)O1 (stereo unspecified)
inactive: [1] 0% | [2] -22.1% | [3] -25.5% | [4] -17.2% | [5] -49.9% | [6] -61.9%

COC(=O)[C@H](Cc1c[nH]c2ccccc12)NC(=O)OCC1OC(n2cc(C)c(=O)[nH]c2=O)CC1N=[N+]=[N-] (stereo partly specified)
inactive: [1] -0.35% | [2] -20.4% | [3] -3.5% | [4] 9.3% | [5] -13.6% | [6] -79.5%

CCCCN1CCC(N)=NC1=O
inactive: [1] 10.1% | [2] -24.9% | [3] -9.1% | [4] 9.2% | [5] -5.6% | [6] -4.15%

CCC(=O)COc1ccc(NC(NC(=O)C(C(F)(F)F)C(F)(F)F)(C(F)(F)F)C(F)(F)F)cc1
inactive: [1] 16.2% | [2] -24.8% | [3] 6.5% | [4] 29.2% | [5] -3.3% | [6] -16%

CCOC(=O)CC(c1ccccc1)C(C)(C(=O)OCC)C(=O)OCC (stereo unspecified)
inactive: [1] -18.3% | [2] -10.8% | [3] 14.8% | [4] 35.9% | [5] 14.2% | [6] -9.3%

O=S(=O)(N/N=C/c1cccc(Cl)c1Cl)c1ccccc1
inactive: [1] 9.3% | [2] 3% | [3] 4.4% | [4] -37.6% | [5] 3.5% | [6] 21.5%

O=C1C=C(Nc2ccccc2)C(=O)C=C1Nc1ccccc1
inactive: [1] -2.3% | [2] 1.65% | [3] 10% | [4] -42.2% | [5] 4.15% | [6] -6%

O=C(CCCl)Nc1ccc(C(=O)CCc2cccc(NC(=O)CCCl)c2)cc1
inactive: [1] 28.9% | [2] 2.65% | [3] 7.75% | [4] 22.5% | [5] -0.65% | [6] 6.3%

CCN(CC)CCN(CC)C(=S)Nc1ccccc1
inactive: [1] 1.75% | [2] 21.2% | [3] 23.2% | [4] -4.65% | [5] 2% | [6] 12.2%

CC(O)C(=O)OCCOc1ccc(Cl)cc1Cl (stereo unspecified)
inactive: [1] 7.75% | [2] 10.3% | [3] 27.3% | [4] -38.1% | [5] 31.3% | [6] 28.2%

CC(C(=O)O)c1ccc(-c2ccccc2)cc1 (stereo unspecified)
inactive: [1] 10.6% | [2] 13.3% | [3] -1.85% | [4] -12.2% | [5] 1.4% | [6] 7.1%

CN1c2ccccc2N(C(=O)c2ccc(Cl)cc2)C(CC(=O)O)c2cccn21 (stereo unspecified)
inactive: [1] 43.1% | [2] 31.1% | [3] 23.3% | [4] 44.8% | [5] 38.5% | [6] 29.2%

CC(=O)OC1COC(N2C(=O)C(=O)c3c(C)cc(Cl)nc32)C(OC(C)=O)C1OC(C)=O (stereo unspecified)
inactive: [1] -22.6% | [2] -15.7% | [3] -22.4% | [4] -24.1% | [5] -24.1% | [6] -8.3%

COc1cc(C=O)c(Cl)cc1OC(C)=O
inactive: [1] 32.9% | [2] 21.9% | [3] 36.4% | [4] 32.8% | [5] -10.1% | [6] 27.9%

CC(=O)[C@@]1(O)CC[C@H]2[C@@H]3CC=C4C[C@@H](Cl)CC[C@]4(C)[C@H]3CC[C@@]21C
inactive: [1] -16.9% | [2] 4.85% | [3] 13.8% | [4] -2.75% | [5] 8.5% | [6] 7.1%

Oc1ccc(O)c(CNc2ccc(C(O)C(F)(F)F)cc2)c1 (stereo unspecified)
inactive: [1] 14.9% | [2] 9.2% | [3] 16.8% | [4] 6.45% | [5] 22.1% | [6] 15.9%

COc1ccc(CC2c3cc(OC)c(OC)cc3CC[N+]2(C)C)cc1OC (stereo unspecified)
inactive: [1] -13.1% | [2] -20.8% | [3] 1.6% | [4] 10.9% | [5] -1.65% | [6] -46.4%

CCOC(=O)c1cc([N+](=O)[O-])cnc1C
inactive: [1] 5.8% | [2] 10% | [3] -1.7% | [4] 0.4% | [5] 8.45% | [6] 2.4%

Cc1ccc(O)cc1N(C)C
inactive: [1] -18.4% | [2] -3.95% | [3] -12.7% | [4] -35% | [5] -6.25% | [6] -3.65%

N#CCC(=O)OCCCc1ccccc1
inactive: [1] 15.8% | [2] 9.2% | [3] -1.5% | [4] -32.5% | [5] 2.65% | [6] 0.45%

Cc1ccc(S(=O)(=O)Oc2ccc(Cl)c(C)c2)cc1
inactive: [1] 39.5% and -16.1% | [2] 6% and -11.8% | [3] 35.4% and -25.1% | [4] 14.1% and -74.5% | [5] 38.9% and 14.8% | [6] 17.8% and 5.1%

CN(C)c1ccc(/C=C(\C#N)c2ccc(F)cc2)cc1
inactive: [1] -2.65% | [2] -1.8% | [3] 3.05% | [4] -26.6% | [5] -6.75% | [6] -17.8%

N#CC1(c2ccccc2)CCC1
inactive: [1] 4.85% | [2] -24.9% | [3] 7.5% | [4] 16.6% | [5] 6.4% | [6] 5.1%

C(/C=N/Nc1ccccc1)=N\Nc1ccccc1
inactive: [1] 24.1% | [2] -8.15% | [3] -0.65% | [4] -3% | [5] -9.85% | [6] 8.8%

COC1OC(CO)C(O)C(Nc2ccc([N+](=O)[O-])cc2[N+](=O)[O-])C1O (stereo unspecified)
inactive: [1] 7.2% | [2] 1.05% | [3] 19.1% | [4] -53.6% | [5] -10.8% | [6] 1.1%

CCCCCCCCCCCC
inactive: [1] -33.9% | [2] 25.4% | [3] 13.6% | [4] -25.9% | [5] 37.9% | [6] -9.9%

CC1OC(Cl)CC(NC(=O)C(F)(F)F)C1OC(=O)C(F)(F)F (stereo unspecified)
inactive: [1] -0.55% | [2] -1.7% | [3] -5.55% | [4] -17.8% | [5] 14.2% | [6] 13.9%
